Inconclusive results are not listed. Active and inactive are the calls of the source. Calls come from the whole dose curve; as a rule, active = well fitted curve in the direction sought with a large enough effect; inconclusive = small, poorly fitted or top-dose-only effect, or another doubt; inactive = no such curve, though single readings can be large; an effect the other way counts as inactive or inconclusive.
What was measured:
[1] = target: Glutathione peroxidase 1 (Homo sapiens) (UniProt P07203); assay: Primary qHTS Assay for Inhibitors of Recombinant Selenoprotein Glutathione Peroxidase 1 (GPX1) (AID 1845191); note: nearly all actives have a fitted effect of over 65% in size; for activity, negative = inhibition: % is set by controls: 0 for no effect and ±100 for the full control effect
Chain of Glutathione peroxidase 1 (Homo sapiens) (P07203 whole entry, looked up): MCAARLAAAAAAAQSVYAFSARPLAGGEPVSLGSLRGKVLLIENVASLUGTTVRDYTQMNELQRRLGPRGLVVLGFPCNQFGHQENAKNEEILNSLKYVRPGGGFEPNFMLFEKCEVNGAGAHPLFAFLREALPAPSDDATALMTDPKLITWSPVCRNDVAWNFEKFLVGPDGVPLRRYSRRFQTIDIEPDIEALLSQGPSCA
Procedure, shortened: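 Recombinant GPX1 (10 nM final) was preincubated with compound for 30 min at room temperature, then reacted with 1 mM GSH, 0.5 mM CHP, 0.5 mM NADPH and 100 nM glutathione reductase; NADPH fluorescence (340/450 nm) was read at 0 and 15 min.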

[2] = target: Phospholipid hydroperoxide glutathione peroxidase GPX4 (Homo sapiens) (UniProt P36969); assay: Primary qHTS Assay for Inhibitors of Recombinant Selenoprotein Glutathione Peroxidase 4 (GPX4) (AID 1845192); note: nearly all actives have a fitted effect of over 65% in size; for activity change, negative = inhibition: series mostly up to about 50 µM; % is set by controls: 0 for no effect and ±100 for the full control effect
Chain of Phospholipid hydroperoxide glutathione peroxidase GPX4 (Homo sapiens) (P36969 whole entry, looked up): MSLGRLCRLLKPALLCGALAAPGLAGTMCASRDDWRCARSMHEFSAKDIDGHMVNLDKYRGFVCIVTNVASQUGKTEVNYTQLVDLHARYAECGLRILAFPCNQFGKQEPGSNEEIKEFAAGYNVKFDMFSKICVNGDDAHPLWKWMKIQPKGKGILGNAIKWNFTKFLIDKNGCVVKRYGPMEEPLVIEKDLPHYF
Procedure, shortened: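 GR-coupled readout: 100 nM GR, 1 mM GSH, 0.5 mM NADPH; NADPH fluorescence (ex 340/em 450 nm) read at t=0 and after 15 min RT. GPX4 200 nM, preincubated 30 min with compound; substrate 0.5 mM CHP.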

[3] = target: Luciferin 4-monooxygenase (Photinus pyralis) (UniProt P08659); assay: Primary firefly luciferase (FLuc) qHTS assay for identification of artifact compounds. (AID 1845220); note: nearly all actives have a fitted effect of over 60% in size;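 for activity change, negative = inhibition: series mostly up to about 54 µM; plate controls were DMSO vehicle for no effect and no enzyme for full effect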
Procedure, shortened: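 qHTS, 15 min compound preincubation with substrate (10 uM luciferin, 10 uM ATP) at RT, then 10 nM FLuc; 5 min; luminescence; % inhibition vs no-enzyme/DMSO controls, 4-parameter Hill fit.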

[4] = Primary fluorescence-based thiol-reactive (MSTI) qHTS assay for identification of artifact compounds. (AID 1845221); note: nearly all actives have a fitted effect of over 65% in size; note: potency is the fitted concentration of half-maximal effect;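 for activity change, negative = thiol reactive: series mostly up to about 54 µM; thiol-reactive compounds lower the probe fluorescence signal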
Procedure, shortened: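 Curve-fitted percent inhibition (4-parameter Hill) derived from fluorescence, Ex 525/Em 598 nm, scaled with Acetyl-MSTI and MSTI; 1 h incubation at room temperature.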

[5] = tested on: Nanoluciferase (engineered Oplophorus gracilirostris luciferase); assay: Primary Nanoluciferase (NLuc) qHTS assay for identification of artifact compounds. (AID 1845222);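 note: series mostly up to about 54 µM; 0% = DMSO and -100% = no enzyme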
Procedure, shortened: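 Luminescence read-out of secreted NLuc in S16 cell conditioned medium (1:55); compounds tested with 15 min RT preincubation, then Nano-Glo substrate 1:100, 5 min. % inhibition vs no-enzyme and DMSO controls, 4-parameter Hill fit.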

[6] = Primary redox qHTS assay for identification of artifact compounds. (AID 1845223);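 note: 0% = DMSO and 100% = reference compound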
Procedure, shortened: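 Amplex Red (25 uM) and HRP (250 mU/mL) in HBSS, with compounds for 15 min, then 250 uM DTT for 30 min, room temperature, dark. Fluorescence 525/598 nm read; normalized to DMSO and 10 uM DA3003; Hill fit.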

C[C@@H]1O[C@@H](O[C@H]2[C@H](O)[C@@H](O)[C@H](OC[C@H]3O[C@@H](OC(=O)[C@]45CCC(C)(C)C[C@H]4C4=CCC6[C@@]7(C)CC[C@H](O[C@@H]8OC[C@H](O)[C@H](O[C@@H]9O[C@H](CO)[C@@H](O)[C@H](O)[C@H]9O)[C@H]8O)[C@@](C)(CO)C7CC[C@@]6(C)[C@]4(C)CC5)[C@H](O)[C@@H](O)[C@@H]3O)O[C@@H]2CO)[C@H](O)[C@H](O)[C@H]1O (stereo partly drawn)
inactive: activity, negative = inhibition [1] -7.31% [at 9.52 µM] | activity change, negative = inhibition [2] -3.72% [at 9.73 µM] | activity change, negative = inhibition [3] 2.93% [at 11.6 µM] | activity change, negative = thiol reactive [4] 205% [at 11.5 µM] | activity, negative = inhibition [5] 3.4% [at 11.6 µM]

CC1(C)CCC2(C(=O)OC3OCC(O)C(O)C3O)CCC3(C)C(=CCC4C5(C)CC(O)C(OC6OC(COC7OCC(O)C(O)C7O)C(O)C(O)C6O)C(C)(C)C5CCC43C)C2C1 (stereo not drawn)
inactive: Potency [1] | Potency [2] | outcome [3] inactive [at 11.6 µM] | activity change, negative = thiol reactive [4] -15.2% [at 11.5 µM] | activity, negative = inhibition [5] 0.507% [at 11.6 µM]

C=CC(C)(C)c1[nH]c2ccccc2c1C[C@@H]1NC(=O)[C@H](Cc2c[nH]c3ccccc23)NC1=O
inactive: Potency [1] | Potency [2] | Potency [3] | Potency [5]
active: Potency [4] 2.32 µM

CC[C@H](C)[C@H](NC(=O)[C@H]([C@@H](C)CC)N(C)C(C)=O)C(=O)N[C@H](C(=O)N[C@@H](CC(C)C)C(=O)[C@@]1(C)CO1)[C@@H](C)O
inactive: Potency [1] | Potency [2] | Potency [3] | Potency [4] | Potency [5]

Cc1nc(Nc2n[nH]c3c2CN(C(=O)NC(CN(C)C)c2ccccc2)C3(C)C)c2sccc2n1 (stereo not drawn)
inactive: Potency [1] | Potency [2] | Potency [3] | Potency [4] | Potency [5]

CC(=O)OC1C(c2ccccc2)CCC(c2ccccc2)C1OC(C)=O (stereo not drawn)
inactive: Potency [1] | Potency [2] | Potency [3] | Potency [4] | Potency [5]

C#CCN(Cc1cc2c(=O)n(C)c(CN3CCN(C)CC3)nc2cc1Cl)c1ccc(C(=O)NCc2cccnc2)cc1
inactive: Potency [1] | Potency [2] | Potency [3] | Potency [4] | Potency [5]

CC1(C)CCC2(C(=O)OC3OC(CO)C(O)C(O)C3O)CCC3(C)C(=CCC4C5(C)CCC(O)C(C)(C(=O)O)C5CCC43C)C2C1O (stereo not drawn)
inactive: Potency [1] | Potency [2] | Potency [3] | Potency [4] | Potency [5]

Cc1nc2ccc(Oc3ccc(F)cc3)cc2c(=O)n1C[C@H]1CCCN(C(C)C)C1
inactive: Potency [1] | Potency [2] | Potency [3] | Potency [4] | Potency [5]

COc1ccc(C2(O)CCC(N3CC[C@@H](NC(=O)CNC(=O)c4cccc(C(F)(F)F)c4)C3)CC2)cn1 (stereo partly drawn)
inactive: Potency [1] | Potency [2] | Potency [3] | Potency [4] | Potency [5]

C=C1CCC2C(C)(C(=O)O)CCCC2(C)C1CCC(C)CC(=O)O (stereo not drawn)
inactive: Potency [1] | Potency [2] | Potency [3] | Potency [4] | Potency [5]

O=S(=O)(NC1CCC(c2cc(F)ccc2F)(S(=O)(=O)c2ccc(Cl)cc2)CC1)C(F)(F)F (stereo not drawn)
inactive: Potency [1] | Potency [2] | Potency [3] | Potency [4] | Potency [5]

COc1ccc([C@@H]2OC[C@H]3[C@@H]2CO[C@@H]3c2ccc(OC3OC(CO)C(O)C(O)C3O)c(OC)c2)cc1OC (stereo partly drawn)
inactive: Potency [1] | Potency [2] | Potency [3] | Potency [5]
active: Potency [4] 8.22 µM

CCCC(=O)NCCc1csc(-c2ccc(Cl)cc2)n1
inactive: Potency [1] | Potency [2] | Potency [3] | Potency [4] | Potency [5]

C[C@@H](O)[C@H](NC(=O)c1ccc(C#Cc2ccc(CN3CCOCC3)cc2)cc1)C(=O)NO
inactive: Potency [1] | Potency [2] | Potency [3] | Potency [4] | Potency [5]

CC(C)CCC[C@@H](C)[C@H]1CC[C@H]2[C@@H]3CC(=O)[C@H]4C[C@@H](O)CC[C@]4(C)[C@H]3CC[C@]12C
inactive: Potency [1] | Potency [2] | Potency [3] | Potency [4] | Potency [5]

Oc1ccc(CNc2ccccc2F)c2cccnc12
inactive: Potency [1] | Potency [2] | Potency [3] | Potency [5]
active: Potency [4] 3.77 µM

COC1CC(O[C@H]2CC[C@@]3(C)C(=CC[C@]4(O)C3[C@H](OC(C)=O)[C@@H](OC(=O)c3ccccc3)[C@]3(C)[C@@H](C(C)=O)CC[C@@]34O)C2)OC(C)C1OC1CC(OC)C(OC2CC(OC)C(OC3OC(C)C(OC4OC(CO)C(O)C(O)C4O)C(OC)C3O)C(C)O2)C(C)O1 (stereo partly drawn)
inactive: outcome [1] inactive [at 9.52 µM] | activity change, negative = inhibition [2] -9.45% [at 9.73 µM] | outcome [3] inactive [at 11.6 µM] | activity change, negative = thiol reactive [4] 29.9% [at 11.5 µM] | activity, negative = inhibition [5] 2.42% [at 11.6 µM]

Cc1cc2c(F)c(Oc3ncnn4cc(OCC(C)O)c(C)c34)ccc2[nH]1 (stereo not drawn)
inactive: Potency [1] | Potency [2] | Potency [3] | Potency [4] | Potency [5]

C=CC1C(OC2OC(CO)C(O)C(O)C2O)OC=C(C(=O)OC)C1CC1CC(=O)CC(CCc2ccc(O)cc2)O1 (stereo not drawn)
inactive: Potency [1] | Potency [2] | Potency [3] | Potency [4] | Potency [5]

CC(=O)OC1C(O)C2C(C)C3=CC(=O)OC3(O)CC2C2(C)CCCC(C)(CO)C12 (stereo not drawn)
inactive: Potency [1] | Potency [2] | Potency [3] | Potency [4] | Potency [5] | Potency [6]

CC(C)(C)NCCCNC(=O)c1cccc(Br)c1
inactive: Potency [1] | Potency [2] | Potency [3] | Potency [4] | Potency [5] | Potency [6]

CC(C)(C)NS(=O)(=O)c1cncc(-c2cc(F)c3nc(N)nn3c2)c1
inactive: Potency [1] | Potency [2] | Potency [3] | Potency [4] | Potency [5] | Potency [6]

CC1CCC2(C=O)C(CO)=CCCC2C1(C)CC(=O)O (stereo not drawn)
inactive: Potency [1] | Potency [2] | Potency [3] | Potency [5]
active: Potency [4] 3.36 µM
